Hits are enriched below; roughly 18% of the tested compounds scored in any of these assays.
Gal4-VP16 FLuc – counter-screen for ROR gamma inhibitors: Gal4-VP16 reporter | Drosophila S2 Gal4-VP16 UAS-luciferase, luminescence, 20 h | AID 2546 | Potency, µM (highest dose often 53.6 µM), for inactives: top-dose activity, negative = inhibition, hits mostly inhibitors | actives 3.5% (n = 310,000);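 note: Gal4-VP16 expression switched on by copper sulfate through the metallothionein promoter; potency is the fitted concentration of half-maximal effect; nearly all actives have a fitted effect of over 50% in size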
RORgamma inh – blocks mouse ROR gamma transcriptional activity. P51450. Drosophila S2 Gal4-RORgamma UAS-luciferase reporter, 20 h. Potency, µM (top dose mostly 53.6 µM), for inactives: at the top dose activity change, negative = inhibition, actives largely listed as inhibitors. actives 5.4% (n = 310,000); note: potency is the fitted concentration of half-maximal effect; nearly all actives have a fitted effect of over 60% in size
Target sequence (P51450 whole entry, looked up, the tested form may be a part): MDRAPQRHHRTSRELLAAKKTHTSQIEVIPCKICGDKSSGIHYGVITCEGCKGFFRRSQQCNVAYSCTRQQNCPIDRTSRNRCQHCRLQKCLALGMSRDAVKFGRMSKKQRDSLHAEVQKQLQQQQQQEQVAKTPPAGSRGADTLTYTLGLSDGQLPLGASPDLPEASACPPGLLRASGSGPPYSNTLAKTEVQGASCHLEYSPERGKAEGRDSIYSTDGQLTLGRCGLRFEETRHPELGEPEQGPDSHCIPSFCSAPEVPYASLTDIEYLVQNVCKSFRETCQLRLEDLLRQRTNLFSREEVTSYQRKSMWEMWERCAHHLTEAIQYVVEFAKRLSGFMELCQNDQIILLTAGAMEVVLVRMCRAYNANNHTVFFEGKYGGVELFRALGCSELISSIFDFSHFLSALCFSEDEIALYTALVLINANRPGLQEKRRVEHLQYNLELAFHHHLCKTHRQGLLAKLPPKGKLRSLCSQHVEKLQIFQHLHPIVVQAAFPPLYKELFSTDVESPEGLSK
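A Gal4/UAS one-hybrid system in insect cells: metallothionein-promoter Gal4–ROR gamma fusion plus Photinus luciferase reporter. Copper sulfate 700 uM final, 20 hr ambient incubation, luminescent detection after 10 min with reagent.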
IL-1B inflam inh – inflammasome signaling inhibition, IL-1 beta readout. THP-1 LPS/ATP IL-1B secretion, AlphaLISA, 16 h; active compounds read low. activity change, % at 57.5 µM. actives 4.7% (n = 360,000). AID 743279; in the data active = activity change below about -50%; inconclusive = mostly about -30% to -49%
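Secreted IL-1B measured by AlphaLISA bead assay after 16 h compound exposure of THP-1 cells; compounds (final up to 57.5 uM) added 1 h before LPS (250 ng/mL) and ATP (1.25 mM) stimulation; lower signal means less secretion.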
LDHA block – blocks human lactate dehydrogenase A; P00338; activity change, % (values are at about 110 or 230 µM); actives 0.15% (n = 480,000); purified LDHA, NADH/diaphorase-resazurin fluorescence; active compounds read low; in the data active = activity change below about -30%; inconclusive = mostly about -25% to -30%;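 note: plate controls were DMSO wells for no effect and wells without enzyme for full effect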
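LDH5 2 nM; NADH 0.06 mM, pyruvate 0.2 mM; 200 mM Tris pH 7.4, EDTA, Tween-20; 5 min RT. Detection: diaphorase 0.133 mg/mL + resazurin 37 µM, fluorescence ex540/em590 at 0 and 20 min; normalized to enzyme-free and DMSO wells.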
DT40 TDP1 no CPT – qHTS for Inhibitors of human tyrosyl-DNA phosphodiesterase 1 (TDP1): qHTS in cells in absence of CPT. DT40 Tdp1-/- hTDP1 cells, no CPT, ATP luminescence, 48 h. Potency, µM (doses to about 46.2 µM), without a hit: top-dose activity change, negative = growth inhibition, actives largely listed as inhibitors. actives 15% (n = 420,000); note: potency is the fitted concentration of half-maximal effect; nearly all actives have a fitted effect of over 55% in size
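Growth of hTDP1-complemented DT40 Tdp1-knockout cells is measured by ATP luminescence after at least 48 hr compound exposure at 37 °C, with DMSO substituting for the 20 nM CPT used in the parallel screen.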
DT40 TDP1 CPT – DT40-hTDP1 cell growth loss with CPT. chicken DT40 Tdp1-/-;hTDP1 cells + 20 nM CPT, ATP luminescence, 48 h. Potency, µM (highest dose often 46.2 µM), inactives show top-dose activity change, negative = growth inhibition, most hits filed as inhibitors. actives 12% (n = 420,000); note: potency is the fitted concentration of half-maximal effect; nearly all actives have a fitted effect of over 55% in size
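Chicken DT40 Tdp1-/- cells stably complemented with human TDP1 were seeded at 400 cells/well in medium containing 20 nM camptothecin, exposed to pin-transferred compounds, and grown at 37 °C for at least 48 hr. Viability was read as ATP luminescence.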
Active calls of the source: *; ? = inconclusive; . = no result shown; [ ] = dose if it differs, or a comment. Unless noted, calls come from the whole dose curve; as a rule, active = well fitted curve in the direction sought with a large enough effect; inconclusive = small, poorly fitted or top-dose-only effect, or another doubt; inactive = no such curve, though single readings can be large; an effect the other way counts as inactive or inconclusive. Unless noted, % is set by controls: 0 for no effect and ±100 for the full control effect.

SMILES	Gal4-VP16 FLuc	RORgamma inh	IL-1B inflam inh	LDHA block	DT40 TDP1 no CPT	DT40 TDP1 CPT
COc1ccc(OC)c(S(=O)(=O)Nc2cnc3ccccc3c2)c1	3.0%	37.4%	63.1	-9.2	23.1µM*	?
CCC(=O)c1cc(F)c(N2CCN(C(=O)c3ccco3)CC2)cc1C	?	?	20.8	-3.1	29.1µM*	?
CCOCCOc1nc2c(c(=O)n(C)c(=O)n2C)n1CCc1ccccc1	1.9%	34.2%	18.7	-3.4	20.6µM*	18.4µM*
CC(C)NC(=O)c1ccccc1NC(=O)C1COc2ccccc2O1 (stereo unspecified)	3.5%	?	0.0	-4.5	20.6µM*	?
CS(=O)(=O)c1ccc(OCCOc2ccc(F)cc2)cc1	.	.	.	5.3	.	.
CC1=CC2=NC(=O)/C(=C\c3cc(C)n(-c4ccccc4)c3C)C(=N)N2O1	-9.4%	7.8%	9.7	-2.8	-23.3%	2.4%
COc1cccc(CSc2nc3n(n2)C(c2cccc(F)c2)C(C(=O)Nc2ccccc2C)=C(C)N3)c1 (stereo unspecified)	.	.	.	0.5	-2.9%	3.7%
C/C(=N\NC(=O)c1nnn(-c2nonc2N)c1CN(C)c1ccccc1)c1ccccn1	?	-39.0%	80.2	3.1	4.61µM*	4.61µM*
O=C(c1cc(-c2cccs2)nc2ccccc12)N1CCOCC1	.	.	.	9.2	.	.
CN(C)CCCN(C(=O)c1ccc(C(=O)c2ccccc2)cc1)c1nc2c(F)cccc2s1	-10.3%	-7.3%	?	-4.2	-11.6%	-28.1%
COc1ccc(NC(=O)Cn2nnc(-c3ccccc3N)n2)cc1OC	.	?	9.6	-2.2	-11.8%	-18.5%
O=C(Nc1ccc(Br)cc1F)N1Cc2cccn2-c2ccccc21	.	.	.	-0.9	.	.
COc1ccc(-c2cc(C)no2)cc1S(=O)(=O)N(C)c1cccc(C)c1	1.8%	-1.5%	-13.7	-2.8	?	-11.4%
O=C(c1ccc(CN2CCc3ccccc3C2)cc1)N1CCN(c2ccc(F)cc2)CC1	.	.	-62.5*	-3.9	13µM*	16.4µM*
CC(Sc1nnc(-c2ccco2)n1N)C(=O)NCc1ccc2c(c1)OCO2 (stereo unspecified)	.	.	-2.2	-5.2	4.0%	-10.1%
Cc1ccc(S(=O)(=O)NNC2=NS(=O)(=O)c3ccccc32)c(C)c1	-28.1%	10µM*	-17.3	-9.7	-10.5%	-6.6%
CCN(CC)S(=O)(=O)N1CC=C(c2c[nH]c3cccc(C)c23)CC1	.	.	.	4.3	.	.
Fc1ccc(/C=N/Nc2nccnc2Cl)cc1	1.2%	-5.2%	?	-2.9	-26.3%	-27.1%
C=CCc1ccc(O)c(-c2cc(CC=C)ccc2O)c1	?	13.9%	13.8	3.3	20.6µM*	14.6µM*
Cc1nnc(NC(=O)C(Oc2ccccc2)c2ccccc2)s1 (stereo unspecified)	.	.	.	-2.5	.	.
O=C(CCN1CCN(C(c2ccccc2)c2ccccc2)CC1)N/N=C/c1ccc(O)cc1	19.1%	-7.0%	-12.5	-3.8	?	?
COc1cc(OC)c(OC)cc1/C=N/Nc1nc2ccccc2[nH]1	-2.2%	-30.1%	0.0	-4.9	-21.6%	2.5%
CC(=O)N(C1=C(N)C(=O)c2ccccc2C1=O)C(C)C	0.2%	11.2µM*	57.4	40.1	?	?
Cc1cccn2c(=O)c3cc(C#N)c(=NC(=O)c4ccncc4)n(CCCOC(C)C)c3nc12	1.8%	-44.4%	-18.7	0.0	16.4µM*	18.4µM*
CCc1nc(SCC(=O)Nc2ccccc2C(=O)OC)c2oc3ccccc3c2n1	.	.	.	-2.3	.	.
SMILES	Gal4-VP16 FLuc	RORgamma inh	IL-1B inflam inh	LDHA block	DT40 TDP1 no CPT	DT40 TDP1 CPT
COCCn1cc(C(=S)N2CCOCC2)c2ccccc21	8.8%	-15.3%	23.9	0.0	4.8%	-28.5%
O=C(NCc1ccccc1)C(c1ccc(C(F)(F)F)cc1)n1c(=O)c(-c2ccccc2)nc2ccccc21 (stereo unspecified)	.	.	37.2	0.5	-79.6%	-71.4%
Cc1cc(F)ccc1NC(=O)c1nn(CC(C)C)c(=O)c2ccccc12	.	.	.	1.1	.	.
COc1cc(-c2n[nH]c(=S)n2-c2cccc(C(F)(F)F)c2)cc(OC)c1OC	1.8%	24.3%	10.6	-4.4	-18.3%	-8.3%
O=c1c2c(nc3cc(-c4ccc(Br)cc4)[nH]n13)CCCC2	-11.1%	-6.2%	-60.7*	-1.5	?	?
COc1ccc(NS(=O)(=O)c2ccc(N3CCCCC3)c(NC(=O)C(C)NC(N)=O)c2)cc1 (stereo unspecified)	.	.	-8.3	-0.9	?	?
O=C(O)c1cc(NCc2cc(O)ccc2O)ccc1O	.	.	.	14.9	?	?
Cc1ccc2nc(N(CCCN(C)C)C(=O)c3ccc4ncsc4c3)sc2c1	-19.9%	7.7%	0.0	-3.8	?	16.4µM*
C=CCOc1nc2c(c(=O)n(Cc3ccc(Br)cc3)c(=O)n2C)n1C	.	.	.	2.0	.	.
COC(=O)Nc1nc2ccc(SC(C)C)cc2[nH]1	-10.2%[17 µM]	-27.4%[16.9 µM]	33.5	-3.9	3.26µM*	0.82µM*
Cc1cccc2nc(-c3c(-c4ccc(Br)cc4)n(C)c(=O)n(C)c3=O)cn12	.	.	.	16.9	.	.
Cc1sc2nc(CN(CCc3ccccc3)C(=O)c3ccco3)[nH]c(=O)c2c1C	1.8%	-38.2%	41.8	0.4	-23.2%	?
CCOC(=O)/C=C/C(=O)Nc1ccc(S(=O)(=O)Nc2c(C)cc(C)cc2C)cc1	-0.2%	-35.4%	-72.3*	-16.3	16.4µM*	7.31µM*
COc1ccc(-c2csc(NC(=O)C3CC(=O)N(Cc4ccccc4)C3)n2)cc1OC (stereo unspecified)	-2.5%	2.6%	-59.1*	-2.6	?	?
CSc1ccccc1C(=O)Nc1ccccc1C(=O)NC(C)C	0.7%	5.6%	1.4	-4.0	?	23.1µM*
CCOC(=O)c1ccc(NC(=S)N(CCCN2CCN(C)CC2)Cc2cccs2)cc1	4.4%	11.5%	?	-7.1	-13.8%	-27.8%
CC1CC(C)CN(C(=O)c2cc3ccccc3o2)C1 (stereo unspecified)	.	.	-13.9	-5.9	?	5.3%
CCOc1ccccc1NC(=O)c1cccc(CN2CCCC2=O)c1	.	.	.	-7.8	.	.
CN(C)Cc1ccccc1Sc1cccc2ccccc12	14.1µM*	10µM*	?	0.2	?	?
O=S(=O)(c1ccccc1)N1CCN=C1SCc1cccc(Cl)c1	13.6%	-2.7%	0.0	1.7	20.6µM*	?
COc1ccc(C(=O)Oc2cccc(Nc3ncnc4ccccc34)c2)cc1OC	?	-8.8%	0.0	-12.5	18.4µM*	?

Compound activity from PubChem BioAssay.
